Laboratory results reported in PubChem BioAssay (NCI).
About 79,000 compounds went through this panel and 15% of them were active in at least one assay; those are over-represented in the sample as a whole. Activity calls are given as the source filed them. Rule as the data show it: active = growth inhibition above about 70%; inactive = the rest.

What was measured:
[1] = NCI Yeast Anticancer Drug Screen. Data for the rad50 strain (AID 155);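 also: 0% = growth of vehicle-only cultures of the same strain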; details: S. cerevisiae rad50 strain growth inhibition; at 50.0 µM; hits give high values
Summary of the method: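 Relative growth inhibition (compound vs vehicle) was measured in yeast with a defined repair-gene alteration.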

[2] = NCI Yeast Anticancer Drug Screen. Data for the mec2-1 strain (AID 157); details: S. cerevisiae mec2-1 strain, at 50.0 µM, hits give high values
Summary of the method: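 Mutant yeast (mec2-1) grown with compound; growth inhibition relative to vehicle control reported.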

[3] = NCI Yeast Anticancer Drug Screen. Data for the sgs1 mgt1 strain (AID 161);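 also: 0% = growth of cultures given vehicle only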; details: S. cerevisiae sgs1 mgt1 strain, at 50.0 µM, hits give high values
Summary of the method: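 Growth of a repair-deficient yeast mutant was monitored after compound treatment and expressed as inhibition relative to vehicle-treated cultures.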

[4] = NCI Yeast Anticancer Drug Screen. Data for the cln2 rad14 strain (AID 165);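 also: 0% = growth equal to vehicle treated cultures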; details: S. cerevisiae cln2 rad14 strain, at 50.0 µM, hits give high values
Summary of the method: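 Readout is yeast growth inhibition versus vehicle-treated controls, using a strain with cln2 and rad14 alterations exposed to compound.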

[5] = NCI Yeast Anticancer Drug Screen. Data for the bub3 strain (AID 167); details: S. cerevisiae bub3 mutant strain, at 50.0 µM, hits give high values
Summary of the method: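 Screening used yeast with an engineered genetic alteration affecting cell cycle control. Compound-exposed cultures were compared with vehicle cultures, and reduced growth was taken as inhibition.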

[6] = NCI Yeast Anticancer Drug Screen. Data for the mlh1 rad18 strain (AID 175); details: S. cerevisiae mlh1 rad18 strain growth inhibition; at 50.0 µM; hits give high values
Summary of the method: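 Genetically defined yeast (DNA repair-deficient) exposed to compounds; growth inhibition determined relative to vehicle.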

Measured: growth inhibition

CCCCCCOC(=O)c1cccc(C)c1
inactive: [1] 7.15% | [2] 4.4% | [3] 5.8% | [4] -35% | [5] 6.85% | [6] 11.2%

CC(=O)OCC(OC(C)=O)C1(O)CCC2C3CCC4=CC(=O)CCC4(C)C3CCC21C (stereo not given)
active: [1] 98.4% | [2] 99% | [3] 98.5% | [4] 97.8% | [5] 98.3% | [6] 98.3%

CC(=O)Oc1ccc(C(=O)c2ccc(OC(C)=O)cc2)cc1
inactive: [1] -7.5% | [2] -16.6% | [3] 6.25% | [4] -22.4% | [5] -4.45% | [6] 22.2%

O=C(O)C(CS)NC1CC(=O)N(Cc2ccccc2)C1=O (stereo not given)
inactive: [1] 1.95% | [2] 9.8% | [3] 18.6% | [4] -19.3% | [5] -1.55% | [6] -8.25%

CCC1CN2CCc3cc(OC)c(OC)cc3C2CC1CCCl (stereo not given)
inactive: [1] -8.6% | [2] 4.05% | [3] -4.5% | [4] -9.7% | [5] -29.9% | [6] -24.7%

O=C1CCC([N+](=O)[O-])C(c2ccccc2Cl)N1 (stereo not given)
inactive: [1] 10.7% | [2] -15.9% | [3] 20.1% | [4] -0.9% | [5] 29.7% | [6] 20.5%

O=C(OCC(Cl)(Cl)Cl)N1[C@H]2C3=C(CCC3)[C@@H]([C@H]3O[C@H]32)N1C(=O)OCC(Cl)(Cl)Cl
inactive: [1] -38.8% | [2] -8.35% | [3] -1.9% | [4] 20.7% | [5] 10% | [6] 2.3%

CCOC(=O)C(/C(=N/NC(=O)OC)C(=O)Nc1ccc(C(C)=O)cc1)c1cnc2ccccc2n1 (stereo not given)
inactive: [1] 0.9% | [2] -40.9% | [3] -26.6% | [4] 26.1% | [5] -1.5% | [6] 0.25%

O=C1CCC(=O)O1
inactive: [1] -8.6% | [2] 17% | [3] -11.7% | [4] 6.45% | [5] 3.95% | [6] -51.9%

CC(=O)OC1CCC2(C)C(=CCC3C2CCC2(C)C3CCC23SCCS3)C1 (stereo not given)
inactive: [1] 24% | [2] -3% | [3] 4.25% | [4] -60.1% | [5] -2.9% | [6] 9.6%

Cc1ccc(NC(=O)Oc2ccc3ccccc3c2)cc1NC(=O)Oc1ccc2ccccc2c1
inactive: [1] 1.35% | [2] -19.4% | [3] -4.45% | [4] -86.5% | [5] 4.9% | [6] -1.85%

Cc1cc2c(c3oc(C4(C)OC4C4OC4C)cc(=O)c13)C(=O)c1c(O)c(C3CC(C)(N(C)C)C(O)C(C)O3)cc(C3CC(N(C)C)C(O)C(C)O3)c1C2=O (stereo not given)
active: [1] 88.6% | [2] 92.2% | [3] 90.7% | [4] 88.8% | [5] 89.2% | [6] 87.5%

O=C(O)C1CSC(c2cccs2)N1 (stereo not given)
inactive: [1] -19.2% | [2] -46.5% | [3] -4.4% | [4] 1.4% | [5] -32.2% | [6] -8.1%

CS/C(N)=N\C(=O)N(C)C
inactive: [1] 2.75% | [2] -14.5% | [3] -4.45% | [4] -20.6% | [5] -8.55% | [6] 3.65%

CCCC#CCN(CCCC)CCCC
inactive: [1] -8.95% | [2] 0.15% | [3] -3.8% | [4] -7.9% | [5] 58% | [6] -20.1%

CCOC(=N)CC(=O)NC(C)c1ccccc1 (stereo not given)
inactive: [1] 2.25% | [2] -3.6% | [3] -6% | [4] 14.3% | [5] 0.15% | [6] 1.85%

Nc1nc(-c2ccc3c(ccc4ccccc43)c2)cs1
inactive: [1] 7.6% | [2] 15.5% | [3] 18.2% | [4] -46.3% | [5] 47.7% | [6] 28.2%

CCCCNc1nc(Cl)nc(C(F)(F)F)c1N
inactive: [1] 7.35% | [2] 2.45% | [3] 6.55% | [4] -29.8% | [5] 1.4% | [6] 1.35%

CCOC(=O)c1c[nH]c2cc(Cl)ccc2c1=O
inactive: [1] 3.85% | [2] 30.5% | [3] 9.65% | [4] 7.9% | [5] 15.3% | [6] -12.9%

O=C(CSc1nnc(-c2ccc(N=Cc3ccc(Cl)cc3)cc2)o1)Nc1ccc([N+](=O)[O-])cc1
inactive: [1] 14.7% | [2] -7.65% | [3] 14.7% | [4] -53.8% | [5] -11.3% | [6] 14.9%

O=[N+]([O-])c1cc(Br)cc2c1[nH]c1nc3ccc(C(F)(F)F)cc3nc12
inactive: [1] 45.5% | [2] -17.9% | [3] 8.1% | [4] 17.4% | [5] -2.2% | [6] -3.55%

O=[N+]([O-])c1ccc(N/N=C/c2ccccc2Cl)cc1
inactive: [1] 8% | [2] 12.4% | [3] 26.4% | [4] -1.3% | [5] 36.4% | [6] 31.4%

N#CNC(=NCC1CCCO1)Nc1cccnc1 (stereo not given)
inactive: [1] 2.9% | [2] -9.8% | [3] -26.4% | [4] -23.4% | [5] 23.9% | [6] -2.35%

CC(=NNC(=S)Nc1ccccc1)c1cccc(C(C)=NNC(=S)Nc2ccccc2)n1
inactive: [1] -7.4% | [2] -7.55% | [3] -0.8% | [4] 2.65% | [5] -2.3% | [6] 6.4%

O=C1c2cc(Cl)ccc2-c2ccc(N=Cc3ccccc3Cl)cc21
inactive: [1] 1.65% | [2] -1.55% | [3] -7.8% | [4] -89.5% | [5] 34.1% | [6] -1.35%

C(=C\c1cc(-c2ccc3ccccc3n2)nc2ccc3ccccc3c12)/c1ccc2ccccc2n1
inactive: [1] 9.7% | [2] -1.4% | [3] 26.9% | [4] 28.9% | [5] 25.5% | [6] -11.2%

CN(C)/C=N/NC(=O)C(O)(c1ccccc1)c1ccccc1
inactive: [1] -7.45% | [2] 9.8% | [3] -7.85% | [4] -0.25% | [5] 1.55% | [6] 7.15%

CCc1c(COC(=O)NC)c(COC(=O)NC)cc2c1[nH]c1ccccc12
inactive: [1] -16.6% | [2] -1.95% | [3] -2.95% | [4] -16.4% | [5] -41% | [6] -14.6%

COC(=O)[C@]1(C)CCC[C@]2(C)C3=C[C@@H](O)[C@@]4(C(C)C)O[C@H]4[C@]3(O)CC[C@@H]12
inactive: [1] -17.9% | [2] -29.3% | [3] -9.15% | [4] -2.7% | [5] -8.25% | [6] -26.6%

CC(=O)CC(=O)Nc1ccc(Cl)cc1
inactive: [1] -2.75% | [2] -27.9% | [3] 12.2% | [4] 3.85% | [5] -5.55% | [6] 8.45%

CN(C)CCNC(=O)c1cccc2nc3c(C(=O)NCCN(C)C)cccc3nc12
inactive: [1] -11.7% | [2] -20.4% | [3] -46.6% | [4] -33.7% | [5] -34.1% | [6] -40.5%

C=CCN1COc2c(cc3c4c(cccc24)C(=O)O3)C1
inactive: [1] -0.25% | [2] -4.25% | [3] 10.1% | [4] 8.35% | [5] 6.35% | [6] 8.35%

Cc1cc(S(=O)(=O)Nc2nc(N)n(C)n2)c(S)cc1Cl
inactive: [1] -19.1% | [2] -18.3% | [3] -3.3% | [4] -3.1% | [5] -29.2% | [6] -1.85%

C=C(C)CNC(C)=O
inactive: [1] -7.75% | [2] 3% | [3] 0% | [4] 0% | [5] 3.4% | [6] 1.95%

O=C(NC12CC3CC(CC(C3)C1)C2)C(=O)c1c[nH]c2ccccc12
inactive: [1] 8.5% | [2] 14.2% | [3] 8.1% | [4] 24.6% | [5] 23.6% | [6] 11.4%

OCC1OC(OC2CC3C(OC4OC(CO)C(O)C(O)C4O)CC(O)CC3OC2c2ccc(O)cc2)C(O)C(O)C1O (stereo not given)
inactive: [1] 18.1% | [2] 16.2% | [3] 21% | [4] 14.5% | [5] 11.8% | [6] 16.1%

C/C=C/C(=O)Nc1cc(Cl)ccc1C
inactive: [1] -1.25% | [2] -8.1% | [3] -4.95% | [4] -52.1% | [5] 9.4% | [6] 5.55%

COc1ccccc1Cn1nc(OC)c2cc([N+](=O)[O-])ccc21
inactive: [1] 27.6% | [2] 30.6% | [3] -6.1% | [4] 2.05% | [5] -17.9% | [6] -64.7%

COC(=O)C1C2CC3C(C2=O)C31 (stereo not given)
inactive: [1] 6.45% | [2] -4.7% | [3] 4.45% | [4] 21.1% | [5] 20.4% | [6] 6.85%

COC1CC(NC(C)=O)C2OC(c3ccccc3)OCC2O1 (stereo not given)
inactive: [1] 4.35% | [2] 11.2% | [3] -10.2% | [4] 6.1% | [5] -3.45% | [6] 4.45%
